# Source: PubChem BioAssay
# An excerpt weighted towards active compounds, which were near 6.1% of everything screened.
# D1 PAM = human D1 dopamine receptor positive modulation | 360,000 compounds, 0.036% hits | P21728 | potentiation, % at 10 µM | HEK293 TREx D1 cells, calcium flux, dopamine EC20 potentiation | AID 504651; in the data active = potentiation above about 30%; note: 0% is about no effect
# DRD3 agonist = agonists of human D3 dopamine receptor; D3R DiscoveRx beta-arrestin cells, luminescence, 90 min; max activation, %; 410,000 compounds, 0.58% hits; P35462; AID 652048; in the data active = max activation above about 30%; note: 0% is about no effect
# Target sequence (P35462 whole entry, looked up): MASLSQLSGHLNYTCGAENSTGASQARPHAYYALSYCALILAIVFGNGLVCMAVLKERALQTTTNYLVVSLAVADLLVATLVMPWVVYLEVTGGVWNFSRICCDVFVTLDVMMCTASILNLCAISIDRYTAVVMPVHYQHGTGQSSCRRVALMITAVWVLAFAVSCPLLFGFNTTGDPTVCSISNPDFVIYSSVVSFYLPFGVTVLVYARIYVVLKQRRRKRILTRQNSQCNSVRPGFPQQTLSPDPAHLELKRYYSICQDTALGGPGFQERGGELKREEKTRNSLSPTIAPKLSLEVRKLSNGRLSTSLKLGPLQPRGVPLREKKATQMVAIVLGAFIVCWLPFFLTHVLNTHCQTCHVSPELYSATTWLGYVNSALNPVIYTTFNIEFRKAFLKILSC
#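 Agonist-mode cell screen: cells plated at 1500/well and incubated overnight at 37 °C, then exposed to library compounds for 90 min at 37 °C. Detection reagent was added for 30–60 min at room temperature, and luminescence was read.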
# D1 antag = human D1 dopamine receptor antagonism | P21728 | HEK293 TREx D1 cells, calcium flux, dopamine EC80; active compounds read low | activity change, negative = inhibition, % at 10 µM | 360,000 compounds, 3.2% hits | AID 504652; in the data active = activity change below about -30%; note: % is set by controls: 0 for no effect and ±100 for the full control effect
#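 After overnight tetracycline induction at 30 C, force-coupled D1 HEK293 cells took up a no-wash calcium dye at room temperature. Compounds were added and monitored 180 s, and the response to EC80 dopamine was then recorded.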
# DRD3 antagonist = antagonists of human D3 dopamine receptor. D3R cells, DiscoveRx beta-arrestin luminescence, antagonist mode; active compounds read low. max response, negative = inhibition, %. 360,000 compounds, 2.5% hits. P35462; in the data active = max response below about -50%; inconclusive = no clear call, values can overlap the other calls; note: % is set by controls: 0 for no effect and ±100 for the full control effect
#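 Cells plated overnight at 1500 cells/well, then exposed to library compounds with dopamine controls for 90 minutes at 37 degrees C. DiscoveRx reagent added for 30–60 minutes at room temperature; luminescence read, quantitative HTS format.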
# D1 agonist = activates the human D1 dopamine receptor; HEK293 T-REx D1 cells, calcium flux, agonist mode; activation, % at 2 µM; 360,000 compounds, 1% hits; in the data active = activation above about 30%; note: 0% is about no effect
#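 Agonism was scored from calcium flux recorded over 180 s (1 read/s) after pintool compound addition, following a 10-cycle baseline. Cells were inducible force-coupled HEK293 TREx D1, plated overnight at 30 C and loaded with no-wash calcium dye.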
# ERG-DNA inh = inhibitors of human ERG Ets domain-DNA interaction; 370,000 compounds, 0.028% hits; fluorescence polarization, His-ERG Ets domain / labelled DNA; AID 624246; Potency, µM (titrated, usually from 76.9 µM), inactives show top-dose FP activity, negative = inhibition, most hits filed as inhibitors; active = well fitted inhibition curve with a large enough effect in the polarisation, with a control signal flat; inconclusive = small, poorly fitted or top-dose-only effect, or effect the other way, or a change in a side signal; inactive = no such curve, though single readings can be large or run the other way; the % refers to the polarisation;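 note: polarization taken with two DNA probes labelled with fluorescein and Texas red; potency is the fitted concentration of half-maximal effect; % of control where 0% means no effect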
#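 His-tagged ERG Ets domain (1 uM in the protein solution; 300mM KCl, 50mM Tris-HCl, 1mM EDTA, 1mM DTT, pH 7.5) received compound, then a probe mix of 5 nM fluorescein-DNA and 100nM Texas-615-DNA. Fluorescence polarization was read for both dyes.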
# The depositor's hits bear a star; ? = inconclusive; . = no result shown.
SMILES,D1 PAM,DRD3 agonist,D1 antag,DRD3 antagonist,D1 agonist,ERG-DNA inh
CC(=O)c1ccc(Nc2cc(C)nc3c(C)cccc23)cc1,-3.0,-0.9,-31.2*,-6.6,9.7,-9.4%
COc1ccc(CC2(CO)CCN(Cc3cnc(-c4ccccc4C)nc3)CC2)cc1,-2.5,-11.1,-1.8,-8.9,1.9,-14.5%
CCc1ccccc1NC(=S)N(CCN(C)C)C(C)c1ccco1 (stereo unspecified),-1.6,-4.4,-5.9,-146.1*,8.3,-0.8%
c1ccc2c(CNCCN3CCOCC3)cccc2c1,-10.7,-20.7,-31.6*,-24.7,2.5,2.7%
COc1ccccc1NS(=O)(=O)c1ccc(Cl)c(NC(=S)NC(=O)C2CCCC2)c1,-2.5,-4.5,-8.5,-25.3,2.4,-12.3%
FC(F)(F)c1cccc(N2CCN(Cc3ccoc3)CC2)c1,-6.0,-26.8,-29.9,-96.2*,2.1,-2.4%
O=C(NC(=S)Nc1ccc(N2CCOCC2)cc1)c1cccc([N+](=O)[O-])c1,4.5,1.8,-6.6,0.9,4.0,-22.7%
O=C(CC1C(=O)CCCC1=O)c1ccccc1,2.2,4.6,-2.8,7.1,7.1,0.0%
COc1cc(-c2cc(-c3ccccc3)nc(SCC(=O)O)c2C#N)cc(OC)c1OC,-6.1,1.5,-15.8,11.7,2.1,-0.7%
CC(C)CC(=O)Nc1ccc2c(c1)nc(CCN1CCCCC1)n2C,-8.8,-2.2,1.3,-4.4,0.2,1.0%
Cc1onc(-c2ccccc2Cl)c1C(=O)Nc1ccc(N2CCOCC2)cc1,-5.8,-9.6,-46.2*,9.3,0.8,-8.4%
Cc1ccccc1N1CCN(CCCN2C(=O)CC(=C(c3ccccc3)c3ccccc3)C2=O)CC1,-5.3,-28.6,-3.4,?,2.9,-7.3%
Cn1c(=O)oc2cc(S(=O)(=O)N3CCc4ccccc43)ccc21,-5.7,-1.2,5.4,19.9,38.0*,-6.7%
CCN(c1ccccc1)S(=O)(=O)c1ccc(NC(=S)NC(=O)c2cccs2)cc1,-5.6,-11.2,5.2,-74.3*,4.3,1.3%
CCCSc1oc(-c2ccco2)nc1S(=O)(=O)c1ccc(Br)cc1,1.9,-0.7,-36.4*,.,16.6,4.1%
O=C(O)CCC(=O)N1CCN(c2nc(-c3ccccc3Cl)c3cc(Br)ccc3n2)CC1,2.2,0.5,-5.1,?,66.4*,0.3%
O=C1CCCN1c1ccc(S(=O)(=O)Oc2cccc(Cl)c2)cc1[N+](=O)[O-],.,0.8,.,-1.6,.,0.9%
Cc1ccc2nc(-c3ccc(NC(=O)c4ccccc4S(C)(=O)=O)cc3)sc2c1,-7.8,-3.6,-10.5,.,5.2,-8.3%
O=c1oc(-c2ccccc2)nc2c1cnn2-c1ccccc1,-0.6,-13.6,-3.6,8.0,4.7,0.9%
CC(=O)OCc1cnc(C)c2oc(=O)c(C(=O)Nc3cccc(F)c3)cc12,1.1,0.9,-46.4*,.,-0.1,-0.4%
Cc1cc(CSC(=N)N)c(CSC(=N)N)cc1C,-2.9,-3.6,-94.9*,-21.4,2.1,-3.0%
Cc1csc(NC(=O)c2ccccc2)n1,0.2,2.4,6.9,-2.5,0.9,6.5%
O=C(CN1C(=O)C2CCCCC2C1=O)Nc1ccccc1C(=O)O (stereo unspecified),-3.5,-6.1,1.5,3.1,3.3,4.9%
COc1ccc(OC)c(S(=O)(=O)NC2CCN(Cc3ccccc3)CC2)c1,8.3,-14.6,-2.5,-15.5,2.6,.
O=C(O)c1ccc(Cl)c(NC(=O)C2CCCN2S(=O)(=O)c2cccc3nsnc23)c1 (stereo unspecified),-2.1,-5.9,-40.3*,?,-0.2,-5.1%
SMILES,D1 PAM,DRD3 agonist,D1 antag,DRD3 antagonist,D1 agonist,ERG-DNA inh
COc1ccc(N=Nc2ccc(O)c3ncccc23)cc1,-1.0,-22.7,44.7,-75.6*,11.5,-3.4%
Cc1ccc(S(=O)(=O)NCc2ccc(C(=O)NCCN(Cc3ccccc3)C(C)C)cc2)cc1,-2.9,-18.7,-25.6,-78.7*,22.5,5.5%
CC(=O)Nc1cccc2c1C(=O)N(c1cccc(OC(C)=O)c1)C2=O,-4.6,-6.3,23.3,-0.8,11.4,-12.1%
O=C(Nc1nnc(-c2ccccc2)o1)c1nc2ccccc2s1,-12.8,-0.1,-24.7,7.3,164.3*,1.0%
COc1ccc(CNC(=O)c2ccc3nc(CCc4ccccc4)oc3c2)cc1OC,-2.9,11.7,-5.2,.,22.4,-5.0%
CCOC(=O)c1cc(-c2ccccc2)nn1Cc1ccccc1,-1.6,3.9,-9.7,.,7.9,-0.1%
COc1ccccc1/C=C/C=N/n1c(-c2ccc(Cl)cc2)n[nH]c1=S,-3.4,-17.9,2.8,-62.6*,1.8,-3.5%
Cc1ccc([C@@H]2CC=C(C(=O)O)[C@H](c3ccc(Cl)cc3)N2S(=O)(=O)c2ccccc2C)cc1,.,-44.4,.,-60.6*,.,12.0%
N#CC(C(=O)NC1CCCCC1)c1nc2ccccc2nc1N1CCOCC1 (stereo unspecified),-1.1,.,22.5,.,2.0,.
O=C(NCCN1CCOCC1)Nc1ccc(Cl)cc1Cl,2.4,-9.3,-44.5*,-6.5,1.3,-1.5%
Cn1nc(C(C)(C)C)cc1NC(=O)C1(C)CCN1C(=O)Cc1ccc(-c2ccccc2)cc1 (stereo unspecified),.,7.4,.,2.7,.,.
COc1cc(C)nc(N(C)C(C)=O)n1,4.3,3.0,-34.0*,-8.9,3.1,9.1%
Cn1c(COc2ccc(Br)cc2)nnc1SC1CCc2ccccc2C1=O (stereo unspecified),-3.9,-3.5,-3.0,-56.6*,5.9,4.6%
O=C1NC(=S)N(C(=O)c2ccc(F)cc2)/C1=C/c1ccccc1,-2.5,-1.3,-8.2,3.5,79.8*,.
Cc1ccc(C)c(N2C(=O)CC(Cc3ccc(Br)cc3)C2=O)c1 (stereo unspecified),6.7,-4.5,2.8,-3.3,6.4,1.4%
CN(Cc1ccccc1)c1ccc(-c2nc(-c3ccncc3)no2)cc1[N+](=O)[O-],-1.1,57.3*,-2.5,.,-0.5,7.6%
CN(Cc1ccccc1)c1ccc(-c2nc(-c3ccccn3)no2)cc1[N+](=O)[O-],0.1,34.1*,0.3,.,3.2,-1.0%
O=[N+]([O-])c1ccc(Oc2ccc(S(=O)(=O)Nc3ccccc3)cc2)cc1,-8.9,13.3,-21.1,-5.5,54.5*,-10.9%
O=C(O)CNC(=O)/C(=C/c1ccco1)NC(=O)/C=C/c1ccccc1,-8.4,2.0,-36.0*,10.4,270.3*,.
O=C(C1CCN(Cc2ccccc2)CC1)N1CCN(C/C=C/c2ccccc2)CC1,3.1,-12.6,-21.0,-54.2*,7.8,5.5%
O=C1CS(=O)(=O)C2(C(=O)N(Cc3ccc(F)cc3)c3ccccc32)N1c1cccc(C(F)(F)F)c1 (stereo unspecified),-1.9,0.1,-11.2,.,17.6,1.2%
